Measured values from PubChem BioAssay (NCATS).
Records with an inconclusive call do not appear. Unless noted, calls come from the whole dose curve; as a rule, active = well fitted curve in either direction with a large enough effect (not every such curve was filed as active); inconclusive = small, poorly fitted or top-dose-only effect, or another doubt; inactive = flat fitted curve, though single readings scatter.

Experiments:
[1] = AP1 Signaling Pathway (AID 357); settings: ME-180 AP-1-bla reporter, EGF-induced, beta-lactamase ratio, 5 h; at 17.2 µM (top of the series) unless noted; note: % is set by controls: 0 for no effect and ±100 for the full control effect
How it was run: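 Modulation of EGF-driven AP-1 transcription was assessed with a beta-lactamase reporter in ME-180 cells. Compound and EC50 EGF were co-incubated 5 hours at 37 °C before 2.5-hour CCF4 loading at room temperature and dual-emission reading.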

[2] = NFAT Signaling Pathway (AID 444); settings: Jurkat NFAT-bla M1, carbachol, beta-lactamase ratio, 5 h; at 17.2 µM (top of the series) unless noted;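 note: carbachol stimulus at about its EC50 of 1 µM final; % is set by controls: 0 for no effect and ±100 for the full control effect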
How it was run: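 Read-out: CCF4 FRET ratio (460 nm/530 nm) after 1 h RT dye loading, used for %activity and AC50 from titration series. Cells: Jurkat NFAT-β-lactamase/M1 line, treated with compound plus 1 uM carbachol for 5 h, 37 °C.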

[3] = Stat Signaling Pathway (AID 446); settings: ME-180 (cervical carcinoma) SIE beta-lactamase reporter, IL-6 stimulated, 5 h; at 17.2 µM (top of the series) unless noted;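 note: ME-180 cervical cancer cells given 40 pM IL-6 alongside compound; SIE-controlled beta-lactamase reporter measured as 460/530 nm FRET emission ratio; % is set by controls: 0 for no effect and ±100 for the full control effect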
How it was run: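 Compound effects on IL-6-induced STAT reporter activity were measured in ME-180 cells. After overnight culture, cells were co-treated with 40 pM IL-6 for 5 hrs before beta-lactamase substrate loading at room temperature.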

[4] = biological target: Glucocorticoid receptor (Homo sapiens) (UniProt P04150); assay: GR-GFP Redistribution (AID 450;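 active = compounds whose dose series gives a full or clear partial fitted curve of increased nuclear translocation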; note: potency is the fitted concentration of half-maximal effect)
Chain of Glucocorticoid receptor (Homo sapiens) (P04150 whole entry, looked up): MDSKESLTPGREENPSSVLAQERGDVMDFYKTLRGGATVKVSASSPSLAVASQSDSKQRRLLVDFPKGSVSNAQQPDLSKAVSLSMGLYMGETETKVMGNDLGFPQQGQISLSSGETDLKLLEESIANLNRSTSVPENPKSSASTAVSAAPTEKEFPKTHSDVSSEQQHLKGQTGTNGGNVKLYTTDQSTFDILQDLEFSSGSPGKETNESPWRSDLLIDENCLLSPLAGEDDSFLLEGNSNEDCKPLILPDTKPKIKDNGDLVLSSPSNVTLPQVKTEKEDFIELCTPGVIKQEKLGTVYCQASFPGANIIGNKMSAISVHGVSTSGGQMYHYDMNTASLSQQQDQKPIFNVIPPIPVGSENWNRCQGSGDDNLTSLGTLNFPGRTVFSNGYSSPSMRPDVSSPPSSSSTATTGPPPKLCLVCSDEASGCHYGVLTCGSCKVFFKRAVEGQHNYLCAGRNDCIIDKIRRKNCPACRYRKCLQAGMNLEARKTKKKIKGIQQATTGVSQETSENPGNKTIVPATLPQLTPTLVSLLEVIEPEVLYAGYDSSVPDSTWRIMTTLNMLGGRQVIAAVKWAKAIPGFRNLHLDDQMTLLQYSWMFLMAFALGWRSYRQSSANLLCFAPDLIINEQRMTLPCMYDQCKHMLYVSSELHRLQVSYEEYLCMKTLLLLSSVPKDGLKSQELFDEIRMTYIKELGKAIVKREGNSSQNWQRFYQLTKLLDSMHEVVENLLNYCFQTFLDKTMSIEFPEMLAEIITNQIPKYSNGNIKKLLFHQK

C=C(c1ccc(OCCO)cc1)c1ccc(OCCO)cc1
inactive: activity change, negative = inhibition [1] -5.64% | activity change, negative = inhibition [2] -1.3% | activity, negative = inhibition [3] -3.23% | Potency [4] > 20.6 µM

CCc1cc2c(=O)c(-c3cscn3)coc2cc1O
inactive: activity change, negative = inhibition [1] -3.15% | activity change, negative = inhibition [2] -8.09% | activity, negative = inhibition [3] -14.6% | Potency [4] > 20.6 µM

CCN(CC)C(=O)COn1c(SCC(=O)N(CC)CC)nc2ccccc2c1=O
inactive: activity change, negative = inhibition [1] -3.71% | activity change, negative = inhibition [2] 17.3% | activity, negative = inhibition [3] 9.4% | Potency [4] > 20.6 µM

CC(=O)NC(=O)Nc1sc(=S)n(C)c1C
inactive: activity change, negative = inhibition [1] -0.255% | activity change, negative = inhibition [2] 15.7% | activity, negative = inhibition [3] 1.93% | Potency [4] > 20.6 µM

CSc1nc2sc3c(c2c(=O)[nH]1)CCC(C)C3 (stereo not given)
inactive: activity change, negative = inhibition [1] 7% | activity change, negative = inhibition [2] -2.6% | activity, negative = inhibition [3] 8.48% | Potency [4] > 20.6 µM

Cc1ccc(NC(=O)CSc2nnc(-c3ccco3)c(-c3ccco3)n2)cc1
inactive: activity change, negative = inhibition [1] 0.107% | activity change, negative = inhibition [2] -24.9% | activity, negative = inhibition [3] -23.9% | Potency [4] > 20.6 µM

CC(O)(C#CCN1CCOCC1)c1ccccc1 (stereo not given)
inactive: activity change, negative = inhibition [1] -0.153% | activity change, negative = inhibition [2] 8.45% | activity, negative = inhibition [3] 7.2% | Potency [4] > 20.6 µM

CCOC(=O)c1ccc(NC(=O)CCC(CC)C(=O)O)cc1 (stereo not given)
inactive: activity change, negative = inhibition [1] -2.51% | activity change, negative = inhibition [2] -11.6% | activity, negative = inhibition [3] 3.77% | Potency [4] > 20.6 µM

CCCC(=O)N1CCN(c2nc(CC(C)C)c3c(c2C#N)CCC3)CC1
inactive: activity change, negative = inhibition [1] -11.7% | activity change, negative = inhibition [2] -18.4% | activity, negative = inhibition [3] -1.27% | Potency [4] > 20.6 µM

CCCOc1ccc(N2C(=O)CC(N(CCC)C(=O)CCC(=O)O)C2=O)cc1 (stereo not given)
inactive: activity change, negative = inhibition [1] 3.59% | activity change, negative = inhibition [2] 18.7% | activity, negative = inhibition [3] 6.31% | Potency [4] > 20.6 µM

O=C1NC2c3ccccc3C(=O)N2c2c1cnn2-c1ccccc1 (stereo not given)
inactive: activity change, negative = inhibition [1] -6.7% | activity change, negative = inhibition [2] -1.9% | activity, negative = inhibition [3] -7.17% | Potency [4] > 20.6 µM

Cc1ccc(CC2CC(=O)N(c3ccc4c(c3)OCCO4)C2=O)cc1 (stereo not given)
inactive: activity change, negative = inhibition [1] -5.59% | activity change, negative = inhibition [2] 4.5% | activity, negative = inhibition [3] 0.576% | Potency [4] > 20.6 µM

CC(NC(=O)NCc1cccnc1)(C(F)(F)F)C(F)(F)F
inactive: activity change, negative = inhibition [1] 12.2% | activity change, negative = inhibition [2] -2.79% | activity, negative = inhibition [3] 2.04% | Potency [4] > 20.6 µM

CC1(C)Cc2[nH]c(=S)c(C#N)cc2CO1
inactive: activity change, negative = inhibition [1] 8.31% | activity change, negative = inhibition [2] -8.3% | activity, negative = inhibition [3] 27.9% | Potency [4] > 20.6 µM

COc1cc(C)nc(Oc2ccc(OCCOc3ccc(C)cc3)nn2)n1
inactive: activity change, negative = inhibition [1] -8.32% | activity change, negative = inhibition [2] 5.08% | activity, negative = inhibition [3] -5.96% | Potency [4] > 20.6 µM

Cc1ccc(-c2nn(CCC(=O)NCC3CCCO3)c(=O)c3ccccc23)cc1 (stereo not given)
inactive: activity change, negative = inhibition [1] -6.92% | activity change, negative = inhibition [2] -7.06% | activity, negative = inhibition [3] 4.3% | Potency [4] > 20.6 µM

CCOC(=O)Cc1[nH]nc2c1C(c1cc(OC)ccc1OC)C(C#N)=C(N)O2 (stereo not given)
inactive: activity change, negative = inhibition [1] -11.5% | activity change, negative = inhibition [2] -0.329% | activity, negative = inhibition [3] -9.93% | Potency [4] > 20.6 µM

Cc1cc(C)n(CC2CC(=O)N(c3ccc(C)c(Cl)c3)C2=O)n1 (stereo not given)
inactive: activity change, negative = inhibition [1] -6.66% | activity change, negative = inhibition [2] 13.9% | activity, negative = inhibition [3] -4.28% | Potency [4] > 20.6 µM

CCC(=O)Nc1cc(-c2nn(C)c(=O)c3ccccc23)ccc1N1CCCCC1
inactive: activity change, negative = inhibition [1] -16.8% | activity change, negative = inhibition [2] -13.8% | activity, negative = inhibition [3] -6.35% | Potency [4] > 20.6 µM

C=CCn1c(N)c(C(=O)OC(C)(C)C)c2nc3ccccc3nc21
inactive: activity change, negative = inhibition [1] -16.9% | activity change, negative = inhibition [2] 3.64% | activity, negative = inhibition [3] -6.1% | Potency [4] > 20.6 µM

CN1CCN(C(=O)CSc2nc(-c3ccncc3)ccc2C#N)CC1
inactive: activity change, negative = inhibition [1] 2.77% | activity change, negative = inhibition [2] -14.8% | activity, negative = inhibition [3] 1.66% | Potency [4] > 20.6 µM

CC(NC(=O)c1ccc(=O)oc1)c1ccccc1 (stereo not given)
inactive: activity change, negative = inhibition [1] 8.92% | activity change, negative = inhibition [2] 0.391% | activity, negative = inhibition [3] 6.96% | Potency [4] > 20.6 µM

COC(=O)CSc1nnc(C)c(=O)[nH]1
inactive: activity change, negative = inhibition [1] 0.589% | activity change, negative = inhibition [2] 3.42% | activity, negative = inhibition [3] 5.67% | Potency [4] > 20.6 µM

C=CCN(C(=O)CCC(=O)O)C1CC(=O)N(c2ccc(OCCC)cc2)C1=O (stereo not given)
inactive: activity change, negative = inhibition [1] 3.6% | activity change, negative = inhibition [2] -2.1% | activity, negative = inhibition [3] -6.77% | Potency [4] > 20.6 µM

CCOc1nc(SCCOc2ccccc2)nc(N(C)C)n1
inactive: activity change, negative = inhibition [1] -22.1% | activity change, negative = inhibition [2] 28% | activity, negative = inhibition [3] 8.95% | Potency [4] > 20.6 µM
